Experimental data reported in PubChem BioAssay (EPA / NIEHS).
Activity calls are given as the source filed them. The calls were made as follows: active = hit-call score of the fitted dose curve at least 0.9, where 1 is the maximum; inactive = score below 0.9.

How the values were obtained:
[1] = read-out: Transforming growth factor beta 1 (TGFb1), TGFB1 (gene 7040); test: BSK_KF3CT_TGFb1: BioMAP Diversity Plus: KF3CT Assay for Transforming growth factor beta 1 (TGFb1) Biomarker Activity (AID 2283072); conditions: primary human keratinocytes with fibroblasts; actives raise or lower the signal
Procedure, shortened: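 Signal changes in either direction, relative to DMSO, define activity here. TGF-b1 is read by ELISA from a human keratinocyte-fibroblast co-culture 24 h post-dose.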

[2] = read-out: C-C motif chemokine 2 (Homo sapiens) (UniProt P13500); test: BSK_KF3CT_MCP1: BioMAP Diversity Plus: KF3CT Assay for Monocyte Chemoattractant Protein 1 (MCP1/CCL2) Biomarker Activity (AID 2283073); conditions: primary human keratinocytes with fibroblasts; actives raise or lower the signal
Procedure, shortened: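 KF3CT skin co-culture (keratinocytes/foreskin fibroblasts), 24 h post-dose; MCP-1 by ELISA; gain/loss of signal fit bidirectionally vs DMSO baseline.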

[3] = read-out: Matrix Metallopeptidase 9 (MMP9), MMP9 (gene 4318); test: BSK_KF3CT_MMP9: BioMAP Diversity Plus: KF3CT Assay for Matrix Metallopeptidase 9 (MMP9) Biomarker Activity (AID 2283074); conditions: primary human keratinocytes with fibroblasts; actives raise or lower the signal
Procedure, shortened: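 Keratinocyte plus foreskin fibroblast human primary skin co-culture was dosed with chemical and MMP-9 was quantified by ELISA 24 h later. Bidirectional curve fitting used DMSO as negative control and activity baseline.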

[4] = read-out: urokinase plasminogen activator (uPA), PLAU (gene 5328); test: BSK_KF3CT_uPA: BioMAP Diversity Plus: KF3CT Assay for urokinase plasminogen activator (uPA) Biomarker Activity (AID 2283075); conditions: primary human keratinocytes with fibroblasts; actives raise or lower the signal
Procedure, shortened: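 Human keratinocyte plus foreskin fibroblast primary co-culture exposed to chemical for 24 h. uPA levels were quantified by ELISA, and activity was fitted bidirectionally against a DMSO negative-control baseline.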

CD40, CD40 (gene 958) [5] = test: BSK_LPS_CD40: BioMAP Diversity Plus: LPS Assay for CD40 Biomarker Activity (AID 2283076); conditions: primary human HUVEC with PBMC; actives raise or lower the signal
Procedure, shortened: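 ELISA readout of CD40 in HUVEC/PBMC co-culture (BSK_LPS system), 24 h post-dosing; bidirectional curve fit, DMSO baseline; parallel SRB total-protein staining for cytotoxicity.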

[6] = read-out: E-selectin (Homo sapiens) (UniProt P16581); test: BSK_LPS_Eselectin: BioMAP Diversity Plus: LPS Assay for Eselectin Biomarker Activity (AID 2283077); conditions: primary human HUVEC with PBMC; actives raise or lower the signal
Procedure, shortened: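 ELISA readout of E-selectin, 24 h post-dose, HUVEC + PBMC co-culture (LPS system). Gain or loss of signal vs DMSO baseline, bidirectional fit.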

[7] = read-out: Interleukin-8 (IL8), CXCL8 (gene 3576); test: BSK_LPS_IL8: BioMAP Diversity Plus: LPS Assay for Interleukin-8 (IL8) Biomarker Activity (AID 2283078); conditions: primary human HUVEC with PBMC; actives raise or lower the signal
Procedure, shortened: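 HUVEC + PBMC co-culture, LPS-activated; test chemicals dosed, IL-8 read by ELISA at 24 h. Bidirectional curve fit vs DMSO baseline (gain or loss of signal).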

[8] = BSK_LPS_SRB: Viability Assessment in the BioMAP Diversity Plus: LPS Assay (AID 2283079); conditions: primary human HUVEC with PBMC;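 also: total protein by sulforhodamine B absorbance as a cytotoxicity measure; measured one day after compound addition; fitted in both directions against DMSO so loss or gain of signal counts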
Procedure, shortened: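 HUVEC + PBMC co-culture, LPS-stimulated; compound 24 h. 10% TCA fix, 0.1% SRB stain, A560. Bidirectional fit vs DMSO.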

[9] = read-out: Interleukin-1 alpha (IL1a), IL1A (gene 3552); test: BSK_LPS_IL1a: BioMAP Diversity Plus: LPS Assay for Interleukin-1 alpha (IL1a) Biomarker Activity (AID 2283080); conditions: primary human HUVEC with PBMC; actives raise or lower the signal
Procedure, shortened: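 HUVEC/PBMC co-culture, LPS system; 24 h after dosing; IL-1a by ELISA; gain or loss of signal fitted bidirectionally vs DMSO baseline.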

[10] = read-out: Monocyte Chemoattractant Protein-1 (MCP1), CCL2 (gene 6347); test: BSK_LPS_MCP1: BioMAP Diversity Plus: LPS Assay for Monocyte Chemoattractant Protein-1 (MCP1) Biomarker Activity (AID 2283081); conditions: primary human HUVEC with PBMC; actives raise or lower the signal;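 as to AC50: secreted MCP-1 protein quantified by ELISA in culture supernatant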
Procedure, shortened: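 ELISA read-out of MCP-1 after 24 h chemical dosing of a human umbilical vein endothelial cell/peripheral blood mononuclear cell co-culture stimulated with LPS. Gain or loss of signal fitted relative to DMSO controls.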

[11] = BSK_LPS_PGE2: BioMAP Diversity Plus: LPS Assay for Prostaglandin E2 (PGE2) Biomarker Activity (AID 2283082); conditions: primary human HUVEC with PBMC; actives raise or lower the signal;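 as to AC50: secreted prostaglandin E2 measured by ELISA in LPS-stimulated co-culture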
Procedure, shortened: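 Endpoint derived from bidirectional curve fitting versus DMSO of ELISA-measured PGE2 in LPS-stimulated human primary vascular co-culture (HUVEC with PBMC) harvested at 24 h.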

[12] = read-out: Macrophage colony-stimulating factor (MCSF), CSF1 (gene 1435); test: BSK_LPS_MCSF: BioMAP Diversity Plus: LPS Assay for Macrophage colony-stimulating factor (MCSF) Biomarker Activity (AID 2283083); conditions: primary human HUVEC with PBMC; actives raise or lower the signal
Procedure, shortened: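 HUVEC + PBMC co-culture (human primary), 24 h post-dose; M-CSF by ELISA; gain/loss of signal fitted bidirectionally vs DMSO baseline.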

[13] = read-out: Tissue Factor, F3 (gene 2152); test: BSK_LPS_TissueFactor: BioMAP Diversity Plus: LPS Assay for Tissue Factor Biomarker Activity (AID 2283084); conditions: primary human HUVEC with PBMC; actives raise or lower the signal
Procedure, shortened: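 HUVEC/PBMC co-culture, LPS-activated; CD142 ELISA read 24 h post-dose; bidirectional curve fit vs DMSO negative control.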

[14] = read-out: Tumor necrosis factor (Homo sapiens) (UniProt P01375); test: BSK_LPS_TNFa: BioMAP Diversity Plus: LPS Assay for Tumour Necrosis Factor alpha (TNFa) Biomarker Activity (AID 2283085); conditions: primary human HUVEC with PBMC; actives raise or lower the signal
Procedure, shortened: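 Primary human vascular co-culture of HUVEC and PBMC; TNFa ELISA 24 h after treatment, analysed as increase or decrease relative to DMSO control.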

[15] = read-out: Vascular cell adhesion molecule 1 (VCAM1), VCAM1 (gene 7412); test: BSK_LPS_VCAM1: BioMAP Diversity Plus: LPS Assay for Vascular cell adhesion molecule 1 (VCAM1) Biomarker Activity (AID 2283086); conditions: primary human HUVEC with PBMC; actives raise or lower the signal
Procedure, shortened: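 Primary human vascular co-culture (umbilical vein endothelium plus PBMC) stimulated with LPS received chemical; 24 h later VCAM-1 was read by ELISA. Overt cytotoxicity was assessed by sulforhodamine B staining of parallel cultures at the same time point.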

CD38, CD38 (gene 952) = test: BSK_SAg_CD38: BioMAP Diversity Plus: SAg Assay for CD38 Biomarker Activity (AID 2283087); conditions: primary human HUVEC with PBMC; actives raise or lower the signal
Procedure, shortened: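 Fluorescence ELISA of cell-surface CD38 served as the read-out, with either increase or decrease fitted against DMSO controls. Cells were a human umbilical vein endothelium plus PBMC co-culture under SEB/TSST-1 stimulation, measured 24 h after dosing.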

CD40, CD40 (gene 958) [16] = test: BSK_SAg_CD40: BioMAP Diversity Plus: SAg Assay for CD40 Biomarker Activity (AID 2283088); conditions: primary human HUVEC with PBMC; actives raise or lower the signal
Procedure, shortened: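 HUVEC/PBMC co-culture, 24 h post-dose; CD40 by ELISA, fluorescence intensity; bidirectional fit vs DMSO negative control.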

CD69, CD69 (gene 969) = test: BSK_SAg_CD69: BioMAP Diversity Plus: SAg Assay for CD69 Biomarker Activity (AID 2283089); conditions: primary human HUVEC with PBMC; actives raise or lower the signal;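 as to AC50: cell surface CD69 protein quantified by ELISA with fluorescence detection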
Procedure, shortened: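 Values derive from bidirectional fitting relative to DMSO vehicle. Cells: umbilical vein endothelium plus peripheral blood mononuclear cells, treated 24 h before fluorescent ELISA for CD69.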

[17] = read-out: Monocyte Chemoattractant Protein-1 (MCP1), CCL2 (gene 6347); test: BSK_SAg_MCP1: BioMAP Diversity Plus: SAg Assay for Monocyte Chemoattractant Protein-1 (MCP1) Biomarker Activity (AID 2283090); conditions: primary human HUVEC with PBMC; actives raise or lower the signal
Procedure, shortened: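 MCP-1 levels in the endothelial–PBMC SAg co-culture were quantified by ELISA at 24 h post-dosing; both increases and decreases versus DMSO scored. Cytotoxicity monitored by SRB total protein in parallel cultures.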

[18] = read-out: E-selectin (Homo sapiens) (UniProt P16581); test: BSK_SAg_Eselectin: BioMAP Diversity Plus: SAg Assay for Eselectin Biomarker Activity (AID 2283091); conditions: primary human HUVEC with PBMC; actives raise or lower the signal
Procedure, shortened: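 E-selectin ELISA readout at 24 h post-dosing in human umbilical vein endothelial cell/PBMC co-culture; gain or loss of signal fitted relative to DMSO baseline.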

Measured: AC50

E-selectin (Homo sapiens), sequence (P16581 whole entry, looked up): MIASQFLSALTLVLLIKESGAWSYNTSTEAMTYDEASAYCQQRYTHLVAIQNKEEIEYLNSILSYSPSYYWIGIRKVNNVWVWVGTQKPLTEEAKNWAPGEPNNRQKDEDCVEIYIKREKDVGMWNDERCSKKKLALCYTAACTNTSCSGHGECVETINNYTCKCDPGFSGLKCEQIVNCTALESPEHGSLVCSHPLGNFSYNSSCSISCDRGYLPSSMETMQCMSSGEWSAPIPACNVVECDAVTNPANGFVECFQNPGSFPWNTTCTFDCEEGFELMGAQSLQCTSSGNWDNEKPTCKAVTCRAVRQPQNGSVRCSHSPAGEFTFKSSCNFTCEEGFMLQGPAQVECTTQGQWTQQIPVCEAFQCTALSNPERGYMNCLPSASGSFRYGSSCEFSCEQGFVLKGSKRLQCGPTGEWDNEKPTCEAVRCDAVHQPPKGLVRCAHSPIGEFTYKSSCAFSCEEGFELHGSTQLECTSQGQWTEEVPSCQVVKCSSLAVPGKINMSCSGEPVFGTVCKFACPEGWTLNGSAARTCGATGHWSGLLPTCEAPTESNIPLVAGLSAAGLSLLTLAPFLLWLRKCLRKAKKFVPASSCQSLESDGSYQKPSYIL
Tumor necrosis factor (Homo sapiens), sequence (P01375 whole entry, looked up): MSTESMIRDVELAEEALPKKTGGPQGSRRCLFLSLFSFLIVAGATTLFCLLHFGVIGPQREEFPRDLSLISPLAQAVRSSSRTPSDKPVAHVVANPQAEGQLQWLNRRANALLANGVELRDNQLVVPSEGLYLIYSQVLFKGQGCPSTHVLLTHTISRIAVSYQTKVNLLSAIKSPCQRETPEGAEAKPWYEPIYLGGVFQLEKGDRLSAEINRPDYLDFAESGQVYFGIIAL

C=CC(Cl)CCl (centres undefined)
active: [1] 0.189 µM | [4] 0.0169 µM | CD40, CD40 (gene 958) [16] 0.478 µM
inactive: all other assays above

OC(Cc1ccccc1Cl)(Cn1[nH]cnc1=S)C1(Cl)CC1 (centres undefined)
active: [1] 16.9 µM | CD40, CD40 (gene 958) [5] 20 µM | [10] 24.6 µM | [11] 11.1 µM | CD38, CD38 (gene 952) 20 µM | CD40, CD40 (gene 958) [16] 20 µM | CD69, CD69 (gene 969) 14.1 µM
inactive: all other assays above

C#CCOC(=O)/C=C(C)/C=C/CC(C)CCCC(C)C (centres undefined)
active: CD40, CD40 (gene 958) [5] 20 µM | [6] 20 µM | [7] 0.242 µM | CD69, CD69 (gene 969) 20 µM
not listed: [14]
inactive: all other assays above
